For 34 molecules, outcome and AC50 results are on record in PubChem BioAssay (EPA / NIEHS).

Experiment [1] deals with Bile acid receptor (Homo sapiens) (UniProt Q96RI1). Kind of experiment: ATG_FXR_TRANS: Attagene TRANS-FACTORIAL HepG2 Assay for Farnesoid X Receptor (FXR) (AID 2282979).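 Further: hits raise reporter mRNA above DMSO so AC50 marks FXR activation.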 To be noted: HepG2 Attagene TRANS FXR-GAL4 reporter transcription. Put shortly: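 HepG2 cells transiently transfected with reporter constructs in which a chimeric FXR-GAL4 protein drives a GAL4-UAS reporter; 24 h compound exposure. Reporter mRNA measured by RT-PCR, FAM labelling, HpaI digestion and capillary electrophoresis; gain-of-signal versus DMSO.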

The target in experiment [2] is Oxysterols receptor LXR-alpha (Homo sapiens) (UniProt Q13133). Kind of experiment: ATG_LXRa_TRANS: Attagene TRANS-FACTORIAL HepG2 Assay for human Liver X Receptor alpha (LXRa) (AID 2282980). To be noted: HepG2 Attagene TRANS reporter, LXRa transactivation. Put shortly: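 HepG2 cells were transiently transfected with multiplexed reporter units driven by chimeric LXRa–GAL4 fusion proteins, then dosed for 24 h. Reporter mRNA was quantified by RT-PCR, fluorescent labelling and capillary electrophoresis; gain of signal fitted against DMSO baseline.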

The target in experiment [3] is Oxysterols receptor LXR-beta (Homo sapiens) (UniProt P55055). Kind of experiment: ATG_LXRb_TRANS: Attagene TRANS-FACTORIAL HepG2 Assay for human Liver X Receptor beta (LXRb) (AID 2282981). To be noted: HepG2 Attagene TRANS GAL4-LXRb reporter, mRNA. Summed up: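 Readout: fluorescent reporter mRNA fragments resolved by capillary electrophoresis after RT-PCR. System: transiently transfected human HepG2, exogenous LXRb-Gal4 chimera driving GAL4-UAS reporter, 24 h dosing. Activity fitted upward against DMSO baseline.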

A short description of experiment [4]: ATG_M_06_TRANS: Attagene TRANS-FACTORIAL HepG2 Assay for M06 Transcription Factor (Internal Marker) (AID 2282983).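 Further: reporter transcript level by RT-PCR then capillary electrophoresis fluorescence.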 To be noted: HepG2 Attagene TRANS M06 internal marker reporter. Summed up:
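In this multiplexed HepG2 system, compounds are incubated 24 h with cells carrying GAL4-UAS reporter units. Reporter RNA is amplified and resolved by capillary electrophoresis, and induction is scored against DMSO.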

In experiment [5] the target is Transcriptional activator Myb (Homo sapiens) (UniProt P10242). Kind of experiment: ATG_Myb_CIS: Attagene CIS-FACTORIAL HepG2 Assay for human Myeloblastosis (Myb) Proto-Oncogene Transcription Factor (AID 2282986; active means hit-call score of the fitted dose curve at least 0.9, where 1 is the maximum; inactive means score below 0.9). To be noted: HepG2 Attagene CIS-FACTORIAL Myb reporter transcription; actives raise or lower the signal. Put shortly: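 In this HepG2 transient-transfection format, cis-regulated reporter mRNA is quantified 24 h post-dosing by RT-PCR with capillary electrophoresis, fitted bidirectionally to DMSO baseline.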

The target of experiment [6] is Nuclear respiratory factor 1 (Homo sapiens) (UniProt Q16656). The experiment in a line: ATG_NRF1_CIS: Attagene CIS-FACTORIAL HepG2 Assay for human Nuclear Respiratory Factor 1 (NRF1) Orphan Gene (AID 2282987; active means hit-call score of the fitted dose curve at least 0.9, where 1 is the maximum; inactive means score below 0.9). To be noted: HepG2 NRF1 cis-element reporter, Attagene multiplex; actives raise or lower the signal. Put shortly:
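Using DMSO as baseline, gain- or loss-of-signal was fitted for reporter mRNA levels in HepG2 cells transiently transfected with cis-regulated reporter units. Samples were taken 24 h after dosing and read by RT-PCR with capillary electrophoresis.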

The target of experiment [7] is Nuclear receptor subfamily 4 group A member 2 (Homo sapiens) (UniProt P43354). Kind of experiment: ATG_NURR1_TRANS: Attagene TRANS-FACTORIAL HepG2 Assay for human Nuclear Receptor Related Protein 1 (NURR1) (AID 2282985). To be noted: HepG2 Attagene TRANS reporter, mRNA readout. Put shortly: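 Read-out: reporter mRNA induction by RT-PCR plus capillary electrophoresis with fluorescence detection, after 24 h dosing of transfected HepG2 cells. Exogenous NR-Gal4 chimera activity drives GAL4-UAS reporter; activity fitted upward versus DMSO.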

Experiment [8] in a line: ATG_M_32_TRANS: Attagene TRANS-FACTORIAL HepG2 Assay for M32 Transcription Factor (Internal Marker) (AID 2282984).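 On outcome: transcript level of a background control reporter unit measured by RT-PCR and capillary electrophoresis.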 To be noted: HepG2 Attagene TRANS M32 internal marker reporter. Summed up:
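Read-out: fluorescent reporter cDNA fragments resolved by capillary electrophoresis after RT-PCR of total RNA. Transfected HepG2 cells were exposed to chemical for 24 h. Activity scored in the positive direction relative to DMSO.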

For experiment [9], the target named is Hepatocyte nuclear factor 4-alpha (Homo sapiens) (UniProt P41235). The experiment in a line: ATG_HNF4a_TRANS: Attagene TRANS-FACTORIAL HepG2 Assay for human Hepatocyte Nuclear Factor 4 alpha (HNF4a) (AID 2282982). To be noted: HepG2 HNF4a transactivation reporter, mRNA readout. Put shortly: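 Transient MRTU transfection of HepG2, 24 h dosing. Readout: reporter mRNA via RT-PCR + capillary electrophoresis, fluorescence; activity fit upward relative to DMSO control.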

Results filed as inconclusive are left out. The source made the active and inactive calls. How the source made its calls, unless noted: active means hit-call score of the fitted dose curve at least 0.9, where 1 is the maximum; inconclusive means response in the unintended direction; inactive means score below 0.9.

Sequence of Nuclear respiratory factor 1 (Homo sapiens) (Q16656 whole entry, looked up): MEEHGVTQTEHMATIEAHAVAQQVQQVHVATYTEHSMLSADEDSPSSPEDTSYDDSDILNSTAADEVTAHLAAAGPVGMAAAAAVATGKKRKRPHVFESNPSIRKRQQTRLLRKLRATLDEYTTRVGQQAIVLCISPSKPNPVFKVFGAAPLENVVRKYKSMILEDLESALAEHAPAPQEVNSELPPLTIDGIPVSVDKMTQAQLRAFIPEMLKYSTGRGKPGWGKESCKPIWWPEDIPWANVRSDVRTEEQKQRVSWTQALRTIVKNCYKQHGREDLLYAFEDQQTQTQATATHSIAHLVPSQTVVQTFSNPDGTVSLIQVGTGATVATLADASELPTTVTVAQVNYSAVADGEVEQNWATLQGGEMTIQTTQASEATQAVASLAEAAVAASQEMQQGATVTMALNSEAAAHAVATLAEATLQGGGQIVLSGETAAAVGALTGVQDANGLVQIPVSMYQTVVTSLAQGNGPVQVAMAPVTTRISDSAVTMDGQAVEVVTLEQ
Sequence of Transcriptional activator Myb (Homo sapiens) (P10242 whole entry, looked up): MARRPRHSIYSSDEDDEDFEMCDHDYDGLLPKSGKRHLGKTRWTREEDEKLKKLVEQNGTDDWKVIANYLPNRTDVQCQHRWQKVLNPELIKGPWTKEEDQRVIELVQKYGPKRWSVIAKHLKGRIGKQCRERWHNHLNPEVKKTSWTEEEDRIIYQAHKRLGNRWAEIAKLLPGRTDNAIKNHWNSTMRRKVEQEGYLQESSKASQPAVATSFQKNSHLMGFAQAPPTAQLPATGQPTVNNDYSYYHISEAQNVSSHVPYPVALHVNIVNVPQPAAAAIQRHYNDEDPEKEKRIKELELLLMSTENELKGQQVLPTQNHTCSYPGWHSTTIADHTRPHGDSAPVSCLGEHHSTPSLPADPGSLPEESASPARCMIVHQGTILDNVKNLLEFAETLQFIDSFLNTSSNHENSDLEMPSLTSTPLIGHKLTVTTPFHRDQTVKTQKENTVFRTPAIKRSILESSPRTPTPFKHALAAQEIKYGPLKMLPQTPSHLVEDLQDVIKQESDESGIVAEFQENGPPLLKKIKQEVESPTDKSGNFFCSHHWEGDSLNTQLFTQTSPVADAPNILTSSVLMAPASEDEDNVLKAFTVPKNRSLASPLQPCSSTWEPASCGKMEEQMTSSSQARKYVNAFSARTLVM
Sequence of Bile acid receptor (Homo sapiens) (Q96RI1 whole entry, looked up, the tested form may be a part): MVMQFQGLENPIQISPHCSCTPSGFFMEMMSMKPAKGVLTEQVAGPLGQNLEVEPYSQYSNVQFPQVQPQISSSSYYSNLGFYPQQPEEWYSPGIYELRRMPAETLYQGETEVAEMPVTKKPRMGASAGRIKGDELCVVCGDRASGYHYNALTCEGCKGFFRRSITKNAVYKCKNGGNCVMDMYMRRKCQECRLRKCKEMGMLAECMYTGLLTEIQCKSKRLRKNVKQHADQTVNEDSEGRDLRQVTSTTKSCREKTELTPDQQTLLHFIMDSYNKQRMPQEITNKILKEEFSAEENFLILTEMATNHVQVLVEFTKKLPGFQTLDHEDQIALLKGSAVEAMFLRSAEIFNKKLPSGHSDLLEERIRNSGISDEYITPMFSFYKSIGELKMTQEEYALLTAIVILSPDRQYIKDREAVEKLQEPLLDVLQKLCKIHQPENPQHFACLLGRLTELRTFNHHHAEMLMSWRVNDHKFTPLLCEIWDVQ
Sequence of Nuclear receptor subfamily 4 group A member 2 (Homo sapiens) (P43354 whole entry, looked up, the tested form may be a part): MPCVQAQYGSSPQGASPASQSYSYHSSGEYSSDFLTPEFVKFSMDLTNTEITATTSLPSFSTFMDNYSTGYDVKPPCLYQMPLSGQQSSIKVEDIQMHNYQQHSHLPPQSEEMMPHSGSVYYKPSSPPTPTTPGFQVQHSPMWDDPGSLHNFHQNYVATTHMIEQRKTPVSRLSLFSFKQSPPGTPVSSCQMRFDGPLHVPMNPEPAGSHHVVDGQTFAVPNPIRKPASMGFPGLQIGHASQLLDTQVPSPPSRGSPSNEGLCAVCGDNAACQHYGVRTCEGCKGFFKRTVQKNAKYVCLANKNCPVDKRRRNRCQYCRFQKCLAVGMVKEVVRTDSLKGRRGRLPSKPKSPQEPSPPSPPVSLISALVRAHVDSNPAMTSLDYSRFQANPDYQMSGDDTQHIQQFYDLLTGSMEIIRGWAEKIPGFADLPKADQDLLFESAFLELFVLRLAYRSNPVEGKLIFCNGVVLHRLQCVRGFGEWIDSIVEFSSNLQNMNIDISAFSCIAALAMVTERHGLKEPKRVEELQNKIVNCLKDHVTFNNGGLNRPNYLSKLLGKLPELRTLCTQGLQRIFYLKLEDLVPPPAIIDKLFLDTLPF
Sequence of Oxysterols receptor LXR-beta (Homo sapiens) (P55055 whole entry, looked up, the tested form may be a part): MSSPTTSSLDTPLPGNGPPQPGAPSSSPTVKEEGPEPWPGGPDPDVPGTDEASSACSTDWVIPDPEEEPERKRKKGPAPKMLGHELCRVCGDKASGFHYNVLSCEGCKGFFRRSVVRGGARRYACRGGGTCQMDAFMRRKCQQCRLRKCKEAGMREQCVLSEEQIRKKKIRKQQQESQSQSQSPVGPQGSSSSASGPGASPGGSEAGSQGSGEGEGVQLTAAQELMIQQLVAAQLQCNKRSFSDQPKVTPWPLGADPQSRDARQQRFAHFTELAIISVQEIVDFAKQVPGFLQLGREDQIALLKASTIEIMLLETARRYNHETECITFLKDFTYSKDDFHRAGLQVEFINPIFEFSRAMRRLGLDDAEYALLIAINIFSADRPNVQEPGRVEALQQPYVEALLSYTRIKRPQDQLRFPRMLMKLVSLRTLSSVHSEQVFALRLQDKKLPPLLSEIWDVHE
Sequence of Oxysterols receptor LXR-alpha (Homo sapiens) (Q13133 whole entry, looked up, the tested form may be a part): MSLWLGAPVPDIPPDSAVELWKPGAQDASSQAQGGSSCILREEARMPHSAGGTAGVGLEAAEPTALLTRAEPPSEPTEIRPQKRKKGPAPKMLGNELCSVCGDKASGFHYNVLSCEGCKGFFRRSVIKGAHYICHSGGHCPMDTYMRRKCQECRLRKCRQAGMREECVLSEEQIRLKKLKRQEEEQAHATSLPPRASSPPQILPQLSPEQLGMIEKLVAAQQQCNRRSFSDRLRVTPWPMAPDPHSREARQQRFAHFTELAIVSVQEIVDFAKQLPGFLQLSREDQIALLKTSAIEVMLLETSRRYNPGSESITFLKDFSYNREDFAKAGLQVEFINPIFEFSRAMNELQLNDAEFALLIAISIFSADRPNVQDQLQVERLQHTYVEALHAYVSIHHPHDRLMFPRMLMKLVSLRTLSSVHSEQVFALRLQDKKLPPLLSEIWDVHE
Sequence of Hepatocyte nuclear factor 4-alpha (Homo sapiens) (P41235 whole entry, looked up): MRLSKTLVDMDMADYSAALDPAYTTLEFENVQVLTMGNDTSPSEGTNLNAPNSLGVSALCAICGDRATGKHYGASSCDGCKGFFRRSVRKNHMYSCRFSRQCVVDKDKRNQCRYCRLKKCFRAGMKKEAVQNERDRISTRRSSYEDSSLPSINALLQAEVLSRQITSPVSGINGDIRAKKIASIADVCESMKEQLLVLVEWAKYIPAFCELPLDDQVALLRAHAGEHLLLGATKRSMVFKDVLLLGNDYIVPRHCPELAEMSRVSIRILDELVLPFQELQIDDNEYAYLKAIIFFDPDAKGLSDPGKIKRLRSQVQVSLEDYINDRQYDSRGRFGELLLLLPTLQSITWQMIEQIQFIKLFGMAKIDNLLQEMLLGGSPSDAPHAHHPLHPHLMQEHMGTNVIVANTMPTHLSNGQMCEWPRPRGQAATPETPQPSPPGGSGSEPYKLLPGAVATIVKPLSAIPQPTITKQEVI

Turning to `O=C1OC(=O)C(F)(F)C1(F)F`, the outcome in [1], in experiment [2], in experiment [3], in experiment [4], in [5] and in experiment [6] was inactive.
Regarding `C=CC(=C)CC/C=C(\C)CCC=C(C)C`, the call in experiment [1], in experiment [2], in experiment [3], in experiment [4], in experiment [7] and in experiment [5] was inactive. The molecule was called inactive in experiment [6].
Take `C=CC(C)(CCC=C(C)C)OC(C)=O` (centres undefined): the call in [1], in experiment [2], in [3], in [8], in experiment [7] and in experiment [5] was inactive. Also, the molecule was classed as inactive in experiment [6].
As for `C=COC(=O)C(C)(C)CCCCCC`, the outcome in [1], in experiment [2], in experiment [9], in experiment [4], in experiment [8] and in [7] was inactive. Further, the outcome in experiment [5] and in experiment [6] was inactive.
A word on the AC50: it is the concentration giving half of the maximal activity seen. For the molecule `CCCCCCCCCCCCCC[n+]1ccccc1`, the outcome in experiment [1], in experiment [2], in [5] and in [6] was inactive. Besides, the AC50 in experiment [3] was 53.6 µM (active); in experiment [9], 100 µM (active); in experiment [8] it was 47 µM (active); in experiment [7], 9.84 µM (active).
As to `COc1ccccc1NC(=O)c1cc2ccccc2cc1O`, the result in experiment [1], in experiment [2], in experiment [3], in experiment [4], in experiment [8] and in experiment [6] was inactive. Also, in experiment [5], the AC50 is 121 µM (active).
As for `CC[N+](CC)(CC)Cc1ccccc1`, the call in experiment [1], in experiment [2], in experiment [9], in [4], in experiment [8] and in [5] was inactive. For the same molecule, the outcome in [6] was inactive.
Regarding `CC(=O)Nc1ccc(S(N)(=O)=O)cc1`, the result in [1], in experiment [2], in experiment [3], in [9], in experiment [4] and in [5] was inactive. For the same molecule, the call in [6] was inactive.
For the molecule `COC1=CC(=O)C[C@@H](C)[C@]12Oc1c(Cl)c(OC)cc(OC)c1C2=O`, the result in experiment [1], in [2], in experiment [3], in experiment [7], in [5] and in experiment [6] was inactive.
Consider `CCO[Si](CCC1CCC2OC2C1)(OCC)OCC` (centres undefined), for which the molecule was called inactive in experiment [1], in experiment [2], in experiment [3], in experiment [4], in [8] and in experiment [5]. Further, the call in experiment [6] was inactive.
Regarding `Cc1ccccc1OCC(=O)O`, in experiment [2], the call was inactive.
For `CCCCCCCC(OC)OC`, the molecule was classed as inactive in experiment [1], in experiment [4], in experiment [5] and in [6].
Turning to `FC(F)(F)C1(F)C(F)(F)C(F)(F)C(F)(F)C(F)(C(F)(F)F)C1(F)F` (centres undefined), the molecule was classed as inactive in experiment [1], in experiment [4], in experiment [8], in experiment [5] and in experiment [6].
`Nc1cc(Cl)c(-c2cc(Cl)c(N)cc2Cl)cc1Cl`: the AC50 in experiment [1] is 11.1 µM (active). For the same molecule, the molecule was called inactive in [3], in experiment [8], in experiment [5] and in experiment [6].
Consider `Cc1ccc(C(=O)c2ccccc2)cc1`, for which the outcome in [1], in [9], in experiment [7], in experiment [5] and in [6] was inactive.
In the case of `CCC1CO1` (centres undefined), the call in experiment [1], in experiment [9], in experiment [4], in experiment [5] and in experiment [6] was inactive.
For `O=C(Nc1cccc([N+](=O)[O-])c1)c1cc2ccccc2cc1O`, the call in [1], in [3], in experiment [7], in experiment [5] and in experiment [6] was inactive.
Regarding `c1cc2cccc3c4cccc5cccc(c(c1)c23)c54`, the molecule was classed as inactive in experiment [1], in experiment [4], in experiment [7], in [5] and in experiment [6].
`Oc1ccc(Cc2ccccc2O)cc1`: the molecule was classed as inactive in experiment [1], in experiment [3], in experiment [7], in experiment [5] and in experiment [6].
With `OCC(F)(F)C(F)(F)C(F)(F)C(F)(F)C(F)(F)C(F)(F)C(F)(F)C(F)(F)C(F)(F)C(F)(F)C(F)(F)F`, the outcome in experiment [1], in experiment [9], in experiment [4], in experiment [8], in experiment [5] and in experiment [6] was inactive.
On to `CCCCC=O`, for which the molecule was called inactive in [1], in experiment [4], in experiment [5] and in experiment [6].
Take `Cc1ccccc1C(OCCN(C)C)c1ccccc1` (centres undefined): the result in experiment [1], in experiment [4], in experiment [5] and in [6] was inactive.
As to `CCCCCCCCCCCCOC(=O)c1cc(O)c(O)c(O)c1`, the AC50 in experiment [1] was 45.1 µM (active). Also, the outcome in [3], in [8], in experiment [5] and in experiment [6] was inactive.
As for `O=C1Cc2ccccc2N1c1c(Cl)cccc1Cl`, the molecule was called inactive in experiment [1], in experiment [9], in experiment [4], in experiment [8], in [7] and in [5]. The molecule was classed as inactive in experiment [6].
With `C/C=C/C(=O)C1=C(C)CCCC1(C)C`, the result in experiment [1], in [4], in [8], in [5] and in experiment [6] was inactive. Moreover, the AC50 is 159 µM (active) in experiment [9] and 152 µM (active) in [7].
For the molecule `O=S(=O)(c1ccc(OCc2ccccc2)cc1)c1ccccc1O`, the call in experiment [1], in experiment [4], in [8] and in experiment [6] was inactive. The values for the AC50 in experiment [7] and in [5] were 49.9 µM (active) and 33.4 µM (active), respectively.
Consider `O=C(c1cc(O)c(O)c(O)c1)c1ccc(O)c(O)c1O`, for which the call in experiment [1], in experiment [4], in [8], in experiment [5] and in experiment [6] was inactive.
For the molecule `CC(C)(O)C(=O)c1ccccc1`, the result in [1], in experiment [3], in experiment [8], in experiment [7], in [5] and in [6] was inactive.
With `CCN(CCC#N)c1ccccc1`, the outcome in experiment [1], in [4], in experiment [8], in experiment [7], in experiment [5] and in [6] was inactive.
`COC(O)c1ccccc1` (centres undefined): the outcome in experiment [1], in experiment [4], in experiment [8], in [5] and in experiment [6] was inactive.
For the molecule `CCCCCC(C)OC(=O)COc1ccc(Cl)c2cccnc12` (centres undefined), the result in experiment [1], in experiment [9], in experiment [4], in experiment [5] and in experiment [6] was inactive.
As to `CCCCCc1ccc(O)cc1`, the result in experiment [1], in experiment [4], in experiment [7], in [5] and in experiment [6] was inactive.
In the case of `O=C(C=C(O)C(F)(F)F)C(F)(F)F`, the molecule was called inactive in experiment [1], in [8], in experiment [5] and in experiment [6].
As to `CN(Cc1cnc2nc(N)nc(N)c2n1)c1ccc(C(=O)N[C@@H](CCC(=O)O)C(=O)O)cc1`, the result in experiment [1], in [3], in experiment [5] and in experiment [6] was inactive.
